Results taken from PubChem BioAssay (NCI).
Where “and” joins values, the source holds several entries; their conditions need not be identical. Identical values can stand only once. About 79,000 compounds went through this panel and 15% of them were active in at least one assay; those are over-represented in the sample as a whole. Values without a mark were called inactive. Calls of active or inactive are those of the source. Cut-off read from the data, not from the text of the source: active = growth inhibition above about 70%; inactive = the rest.

Assays:
[1] = NCI Yeast Anticancer Drug Screen. Data for the rad50 strain (AID 155);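 note: 0% = growth of vehicle-only cultures of the same strain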; conditions: S. cerevisiae rad50 strain growth inhibition; at 50.0 µM; stronger effect = higher value
In short: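 Inhibition values express reduced yeast growth in compound-treated cultures relative to vehicle-treated controls.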

[2] = NCI Yeast Anticancer Drug Screen. Data for the mec2-1 strain (AID 157); conditions: S. cerevisiae mec2-1 strain, at 50.0 µM, stronger effect = higher value
In short: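 mec2-1 yeast strain, carrying an alteration in DNA damage repair or cell cycle control, was exposed to compounds; growth inhibition was measured relative to vehicle-treated controls.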

[3] = NCI Yeast Anticancer Drug Screen. Data for the mlh1 rad18 strain (AID 175); conditions: S. cerevisiae mlh1 rad18 strain growth inhibition; at 50.0 µM; stronger effect = higher value
In short: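 Growth inhibition of the yeast strain was measured after compound exposure and expressed relative to vehicle-treated controls. The strain carries defined defects in DNA damage repair.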

[4] = NCI Yeast Anticancer Drug Screen. Data for the sgs1 mgt1 strain (AID 161);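 note: 0% = growth of cultures given vehicle only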; conditions: S. cerevisiae sgs1 mgt1 strain, at 50.0 µM, stronger effect = higher value
In short: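 This yeast growth screen uses a strain with defined DNA-repair lesions; compound-treated growth is compared with vehicle-treated growth.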

[5] = NCI Yeast Anticancer Drug Screen. Data for the cln2 rad14 strain (AID 165);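 note: 0% = growth equal to vehicle treated cultures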; conditions: S. cerevisiae cln2 rad14 strain, at 50.0 µM, stronger effect = higher value
In short: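 Yeast carrying cln2 and rad14 alterations (cell cycle control and DNA damage repair) were exposed to compounds. Growth inhibition was measured against vehicle-treated controls.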

[6] = NCI Yeast Anticancer Drug Screen. Data for the bub3 strain (AID 167); conditions: S. cerevisiae bub3 mutant strain, at 50.0 µM, stronger effect = higher value
In short: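 Steps: expose the mutant yeast strain to compound; grow alongside vehicle-treated cultures; measure growth; express inhibition against the vehicle cultures.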

## CC[n+]1c(C)n(Cc2ccc(C(=O)O)cc2)c2cc(F)ccc21
[1]
  growth inhibition: -10.8%
[2]
  growth inhibition: -14.7%
[3]
  growth inhibition: 27.9%

## CCOc1cccc(/C=C2\N=C(c3ccccc3)OC2=O)c1
[1]
  growth inhibition: 4.35%
[2]
  growth inhibition: 25%
[3]
  growth inhibition: 10.9%

## COc1cc(-c2cc(=O)c3ccc(O)cc3o2)cc(OC)c1OC
[1]
  growth inhibition: 10.1%
[2]
  growth inhibition: -32.4%
[3]
  growth inhibition: 2.2%

## Clc1ccc(C(c2cccs2)N2CCNCC2)cc1 (configuration not stated)
[1]
  growth inhibition: 5.45%
[2]
  growth inhibition: -2.75%
[3]
  growth inhibition: 5.35%

## Nc1ccc(I)cc1Cl
[1]
  growth inhibition: 15.8%
[2]
  growth inhibition: 4.5%
[3]
  growth inhibition: 24.4%

## Cc1ccc(NC(=S)N(C)C)cc1C
[1]
  growth inhibition: -2.7%
[2]
  growth inhibition: -26.3%
[3]
  growth inhibition: 1.1%

## CCCCCCC(C/C=C\CCCCCCCC(=O)OC)OC(C)=O (configuration not stated)
[1]
  growth inhibition: -10.2%
[2]
  growth inhibition: -16.7%
[3]
  growth inhibition: -4.5%

## OC1CCC2CN3CCc4c([nH]c5ccccc45)C3CC2C1 (configuration not stated)
[1]
  growth inhibition: 23.6%
[2]
  growth inhibition: -9.5%
[3]
  growth inhibition: 27.8%

## CN(C)/C=C/C(=O)c1ccccc1[N+](=O)[O-]
[1]
  growth inhibition: 16.7%
[2]
  growth inhibition: -11.4%
[3]
  growth inhibition: 12.2%

## Nc1nc(N)nc(-c2ccccc2Cl)n1
[1]
  growth inhibition: 3.65%
[2]
  growth inhibition: -10.8%
[3]
  growth inhibition: 32.2%

## CC12CC3CC(C(Cl)C(=O)O)(C1)CC(C(Cl)C(=O)O)(C3)C2 (configuration not stated)
[1]
  growth inhibition: 52.1%
[2]
  growth inhibition: 14.5%
[3]
  growth inhibition: 46.6%

## CC(C)N(C)c1ccc(N=Nc2cc(Cl)ccc2Cl)cc1
[1]
  growth inhibition: -27.6%
[2]
  growth inhibition: -36.8%
[3]
  growth inhibition: -24.4%

## CCN(CC)c1cc(C(C)(C)C)cc(C(C)(C)C)c1
[1]
  growth inhibition: 0.45%
[2]
  growth inhibition: -21.5%
[3]
  growth inhibition: -11.1%

## Cc1ccc(CNc2ccc(F)cc2)cc1
[1]
  growth inhibition: 29.9%
[2]
  growth inhibition: 28.9%
[3]
  growth inhibition: 19.8%

## C=CCCCCCCCCC(=O)Cl
[1]
  growth inhibition: 33.9%
[2]
  growth inhibition: 3.35%
[3]
  growth inhibition: 11.1%

## O=C(O)c1ccccc1C(=O)NNC(=O)c1ccccc1C(=O)O
[1]
  growth inhibition: 4.65%
[2]
  growth inhibition: -5.3%
[3]
  growth inhibition: -13.6%

## CCOC(=O)C(C)Oc1ccccc1[N+](=O)[O-] (configuration not stated)
[1]
  growth inhibition: -24.6%
[2]
  growth inhibition: -41.2%
[3]
  growth inhibition: -15.8%

## Cc1cccc(C2NC(=O)c3ccccc3N2)c1 (configuration not stated)
[1]
  growth inhibition: 9.35%
[2]
  growth inhibition: -15.8%
[3]
  growth inhibition: 10.5%

## COC(=O)c1cc(NC(=O)CC(=O)c2cccc(N)c2)cc(C(=O)OC)c1
[1]
  growth inhibition: -3.8%
[2]
  growth inhibition: -12.8%
[3]
  growth inhibition: 8.4%

## N#[N+]c1ccc2c(S(=O)(=O)O)cccc2c1O
[1]
  growth inhibition: -17.9%
[2]
  growth inhibition: -16.2%
[3]
  growth inhibition: -25.7%

## COc1cc(-c2nc(SC)nc3c2CCc2ccccc2-3)cc(OC)c1OC
[2]
  growth inhibition: -5.85%
[4]
  growth inhibition: 2.95%
[5]
  growth inhibition: 10.9%
[6]
  growth inhibition: 4.35%
[3]
  growth inhibition: -20.2%

## C[N+](C)(C)CN1C(=O)c2ccccc2C1=O
[2]
  growth inhibition: -29.2%
[3]
  growth inhibition: -4.8%

## COc1ccc(-c2cc(=O)c3c(O)cccc3o2)cc1
[1]
  growth inhibition: 2.65%
[3]
  growth inhibition: -1.35%

## NC(N)=Nc1ccc(CC(N)C(=O)O)cc1 (configuration not stated)
[2]
  growth inhibition: -18.8%
[4]
  growth inhibition: -13.4%
[5]
  growth inhibition: 15.2%
[3]
  growth inhibition: -25.6%

## C[Si]1(C)N[Si](C)(C)N[Si](C)(C)N1
[1]
  growth inhibition: 13.2%
[3]
  growth inhibition: 2.3%

## CCOC(=O)c1cc(C)nc2c1c(=O)n(-c1ccccc1)c(=O)n2CCCCN1CCN(c2ncccn2)CC1
[2]
  growth inhibition: -32.4%
[4]
  growth inhibition: 12.2%
[5]
  growth inhibition: 7.45%

## COC(=O)c1ccc2oc(=O)cc(C)c2c1O
[1]
  growth inhibition: -7.6%
[3]
  growth inhibition: 11.7%

## c1cc[n+](CCNCC[n+]2ccccc2)cc1
[1]
  growth inhibition: 8.55%
[3]
  growth inhibition: 36.6%

## COc1cc(/C=N\NC(=O)OC(C)(C)C)cc(OC)c1OC
[2]
  growth inhibition: -17.4%
[3]
  growth inhibition: 10.5%

## C=C1CC2(C)CCC(OC(=O)C3(C)OC3C)C(C)(OC(C)=O)C2CC1=C(C)C (configuration not stated)
[2]
  growth inhibition: -36.8%
[4]
  growth inhibition: 7.55%
[5]
  growth inhibition: 16.2%
[3]
  growth inhibition: -55%

## N#CC1(C#N)C2CCCCC23OC(=N)C1(C#N)C(c1ccco1)O3 (configuration not stated)
[2]
  growth inhibition: 19.7%
[4]
  growth inhibition: -29.2%
[5]
  growth inhibition: -17.1%
[3]
  growth inhibition: -25.4%

## CC(C)c1nc(-c2ccccc2)c(-c2ccccc2)[nH]1
[2]
  growth inhibition: 13.1%

## COc1cc(/C=N/N2CCCCC2)cc(OC)c1OC
[1]
  growth inhibition: -19%
[3]
  growth inhibition: -21.8%

## N#C/C(=C/c1c(O)ccc2ccccc12)C(N)=O
[2]
  growth inhibition: 18.4%
[3]
  growth inhibition: 60.9%

## NS(=O)(=O)c1ccc(NC(=O)/C=C/C(=O)O)cc1
[1]
  growth inhibition: -11.9%
[3]
  growth inhibition: -4%

## Cc1ccc(NCN2C(=O)c3ccccc3C2=O)cc1Cl
[2]
  growth inhibition: -5.55%
[3]
  growth inhibition: 28.3%

## C1CCCCNCCC1
[2]
  growth inhibition: -22.2%
[4]
  growth inhibition: -56.5%
[5]
  growth inhibition: -3.4%
[6]
  growth inhibition: -26.7%

## COc1ccc(-c2cc(=O)c3c(C)cc(O)cc3o2)cc1
[1]
  growth inhibition: -9.4%
[3]
  growth inhibition: 37.9%

## O=C1c2ccccc2C(=O)N1/N=C/c1cc(Br)ccc1O
[1]
  growth inhibition: 22.2%
[3]
  growth inhibition: 10.4%

## C/C(=C\COc1cc(O)c2c(c1)C(=O)c1cc(C)cc(O)c1C2=O)CCC1OC1(C)C (configuration not stated)
[2]
  growth inhibition: -22.9%
[4]
  growth inhibition: 4.55%
[5]
  growth inhibition: -0.65%
[6]
  growth inhibition: -12.4%
[3]
  growth inhibition: -53.7%

## CCC(=O)C(CC)c1cccc(OC)c1 (configuration not stated)
[2]
  growth inhibition: -3.8%
[4]
  growth inhibition: 12.2%
[5]
  growth inhibition: 25.3%
[6]
  growth inhibition: 9.55%
[3]
  growth inhibition: 21.4%

## COC(=O)c1ccc(NC(=O)O/N=C(\Cl)C(C)C)cc1
[2]
  growth inhibition: -20.7%
[4]
  growth inhibition: 59.7%
[5]
  growth inhibition: 8.85%
[6]
  growth inhibition: 34.1%
[3]
  growth inhibition: 0.75%

## COc1ccc(/C(C#N)=C2C=C(Cl)/C(=N/O)C=C/2Cl)cc1
[1]
  growth inhibition: -6.55%
[3]
  growth inhibition: -19.2%

## O=C(O)c1cc(N=Nc2ccccc2)ccc1O
[2]
  growth inhibition: -12.7%
[3]
  growth inhibition: -23.8%

## Cc1ccc(NC(=S)NCCO)cc1
[1]
  growth inhibition: -25.4%
[3]
  growth inhibition: -13.6%

## CCCCCCCCCCCCCCCCOc1ccc(C)cc1
[2]
  growth inhibition: -29.5%
[3]
  growth inhibition: -27.9%

## COc1cc2c(cc1O)C(Cc1ccc(OC)c(OC)c1)N(C)CC2 (configuration not stated)
[1]
  growth inhibition: 4.25%
[3]
  growth inhibition: 2.35%

## OCc1ccccn1
[2]
  growth inhibition: 3.45%
[4]
  growth inhibition: -4.65%
[5]
  growth inhibition: -0.25%
[6]
  growth inhibition: -3.95%
[3]
  growth inhibition: 16.7%

## N/C(Cc1ccc(N)cc1)=N\O
[1]
  growth inhibition: -17.4%
[3]
  growth inhibition: -13.8%

## CC(O)Cn1cnc2c1c(=O)n(C)c(=O)n2C (configuration not stated)
[1]
  growth inhibition: -40.1%
[3]
  growth inhibition: -30.1%

## CCCCCCCC/C=C\CCCCCCCCOC(N)=O
[1]
  growth inhibition: -30.7%
[3]
  growth inhibition: -17.1%

## Cc1nnc(SCC2=C(C(=O)O)N3C(=O)C(NC(=O)Cn4cnnn4)C3SC2)s1 (configuration not stated)
[2]
  growth inhibition: 3.45%
[4]
  growth inhibition: 15.6%
[6]
  growth inhibition: -1.9%
[3]
  growth inhibition: 13.3%

## CC1=NN(c2ccccc2)C(=O)C1C(=O)c1ccccc1 (configuration not stated)
[1]
  growth inhibition: 22.2%
[3]
  growth inhibition: 14%

## O=C(/C=N/O)Nc1cc(Cl)ccc1Cl
[1]
  growth inhibition: 17.6%
[3]
  growth inhibition: 17.3%

## CCC1OC2(C)CC(C#N)(C#N)C1(C#N)C(=N)O2 (configuration not stated)
[2]
  growth inhibition: -3.9%
[4]
  growth inhibition: -46.4%
[5]
  growth inhibition: -8.2%
[6]
  growth inhibition: -31.4%
[3]
  growth inhibition: -10.7%

## COC(=O)CCNCc1ccccc1
[1]
  growth inhibition: -7.25%
[3]
  growth inhibition: 10.4%

## O=C(O)COc1cc(-c2ccccc2F)nc2cc3c(cc12)OCO3
[2]
  growth inhibition: 22.5%
[4]
  growth inhibition: 15.9%
[5]
  growth inhibition: 7.9%
[6]
  growth inhibition: -3.15%
[3]
  growth inhibition: -18.1%

## CCCCCCC(=O)CCCC(C)CCCC(C)C (configuration not stated)
[2]
  growth inhibition: -23.6%
[3]
  growth inhibition: -3.85%

## O=C1c2ccccc2C(=O)N1/N=C/c1cc(Cl)cc(Cl)c1O
[2]
  growth inhibition: -17.4%
[3]
  growth inhibition: -4.95%

## Nc1nc([Se]c2nc(N)nc3c2ncn3C2OC(CO)C(O)C2O)c2ncn(C3OC(CO)C(O)C3O)c2n1 (configuration not stated)
[3]
  growth inhibition: -32.2%

## CN(C)c1ccc2c(Nc3ccc(NS(C)(=O)=O)cc3)c3ccc(N(C)C)cc3nc2c1
[3]
  growth inhibition: 65.6%

## CCOc1ccc(N=c2ssc(SC)c2-c2ccccc2)cc1
[2]
  growth inhibition: -10.8%
[3]
  growth inhibition: 20.5%

## Cc1cc(Cl)ccc1NCN1C(=O)c2ccccc2C1=O
[2]
  growth inhibition: -8.9%
[3]
  growth inhibition: 15.8%

## CCOC(=O)CC(=O)c1ccccc1
[4]
  growth inhibition: 8.9% and -0.85%
[5]
  growth inhibition: 10.8% and 11.1%
[6]
  growth inhibition: 13.8% and -12.7%

## ClCCCC1(CCCCl)OCCO1
[3]
  growth inhibition: -2.2%

## NCCSC(C[N+](=O)[O-])c1ccccc1Cl (configuration not stated)
[3]
  growth inhibition: 87.4% (active)

## C[n+]1ccc(/C=C\c2ccc3c(c2)OCO3)cc1
[2]
  growth inhibition: -26.9%
[3]
  growth inhibition: 2.6%

## O=C1C2C3C=CC(C2C(=O)N1CO)C1C2C(=O)N(CO)C(=O)C2C31 (configuration not stated)
[3]
  growth inhibition: 2.2%

## O[C@H]1[C@H](O)[C@@H](Cn2nnc(-c3ccccc3)c2-c2ccccc2)OCO[C@@H]1Cn1nnc(-c2ccccc2)c1-c1ccccc1
[4]
  growth inhibition: 13.4%
[5]
  growth inhibition: 50.9%
[6]
  growth inhibition: 28.8%
[3]
  growth inhibition: 29.1%
